PubChem BioAssay AID1851 (National Center for Advancing Translational Sciences (NCATS), 2009)
Values joined by “and” are separate entries in the source; they are usually repeats but may differ in a detail not shown here. Equal values may be shown once. Among all 16,000 compounds or so, about 5,800 (36%) were called active. Not shown: some 23% with an inconclusive outcome. Calls follow the shape of the dose curve; as a rule, active = well fitted curve in the direction sought with a large enough effect; inconclusive = small, poorly fitted or top-dose-only effect, or effect the other way; inactive = no such curve, though single readings can be large or run the other way. Some of the results follow. Some compounds were tested as several samples or in several runs, with calls that do not always agree.

Target: Cytochrome P450 2C19 (Homo sapiens) (UniProt P33261)
Sequence (P33261 whole entry, looked up): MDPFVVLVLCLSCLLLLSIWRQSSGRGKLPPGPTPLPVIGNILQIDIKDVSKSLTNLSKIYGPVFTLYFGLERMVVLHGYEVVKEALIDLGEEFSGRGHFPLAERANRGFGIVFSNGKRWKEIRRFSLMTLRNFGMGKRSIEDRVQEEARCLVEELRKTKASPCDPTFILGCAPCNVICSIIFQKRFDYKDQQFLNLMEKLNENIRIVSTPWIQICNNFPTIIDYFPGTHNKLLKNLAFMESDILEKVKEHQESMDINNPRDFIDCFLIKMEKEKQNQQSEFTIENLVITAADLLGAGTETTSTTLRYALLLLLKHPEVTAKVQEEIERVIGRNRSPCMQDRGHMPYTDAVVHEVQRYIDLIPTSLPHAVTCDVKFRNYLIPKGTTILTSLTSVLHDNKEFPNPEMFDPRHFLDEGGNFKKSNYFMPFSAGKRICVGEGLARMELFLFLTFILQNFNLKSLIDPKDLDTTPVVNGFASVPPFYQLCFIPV
Assay: Cytochrome panel assay with activity outcomes
Settings: recombinant CYP, pro-luciferin dealkylation, luminescence, p450-cyp2c19; series mostly up to 57.1 µM; activity, negative = inhibition: at the top concentration
% is scaled to controls: 0 for no effect and ±100 for the full control effect.

SMILES	activity, negative = inhibition	AC50
Cc1ccc(S(=O)(=O)N[C@@H](CCCCN)C(=O)CCl)cc1	-18.9% (inactive)	
CCSCC[C@H](N)C(=O)O	-18% [at 11.4 µM] (inactive)	
COC(=O)[C@@H]1c2cc3c(c(O)c2[C@@H](O)C[C@]1(C)O)C(=O)c1c(O)cc2c(c1C3=O)O[C@H]1O[C@@]2(C)[C@@H](O)[C@H](N(C)C)[C@H]1O	-43.8% [at 11.4 µM] (inactive)	
O=[As](O)(O)c1ccc(NCc2ccccc2)cc1	1.27% [at 11.4 µM] (inactive)	
Cc1ncc([N+](=O)[O-])n1CCN=[N+]=[N-]	21.1% [at 11.4 µM] (inactive)	
C[C@@H]1O[C@@H](O[C@H]2C[C@@H](O)[C@@]3(CO)[C@H]4[C@H](O)C[C@]5(C)[C@@H](C6=CC(=O)OC6)CC[C@]5(O)[C@H]4CC[C@@]3(O)C2)[C@@H](O)[C@H](O)[C@H]1O	30.3% [at 11.4 µM] (inactive)	
C[As+](C)(c1ccc(Br)c([N+](=O)[O-])c1)c1ccc(Br)c([N+](=O)[O-])c1.O=[N+]([O-])O	27.9% [at 11.4 µM] (inactive)	
NC(=O)CN1C[C@@H](O)CC1=O	-13.8% (inactive)	
COc1cc([C@@H](O)CN)ccc1O	-35.2% (inactive)	
Cc1sc2c(c1C)C(c1ccc(C(C)(C)C)cc1)=NCC(=O)N2CC(=O)Nc1nccs1		6.31 µM (active)
C[C@@]12CC[C@H]3[C@@H](CC=C4C[C@H](OS(=O)(=O)O)CC[C@]43C)[C@H]1CCC2=O	-11.8% (inactive)	
NS(=O)(=O)C[C-]1C=C[CH]([Sb-]([Cl])([Cl])([Cl])([Cl])[Cl])C=C1.c1ccncc1 (configuration not stated)	12.8% [at 11.4 µM] (inactive)	
NC[C@@H](Cc1ccccc1)P(=O)(O)O	-0.815% [at 11.4 µM] (inactive)	
CCCN1CCc2cccc3c2[C@@H]1Cc1ccc(O)c(O)c1-3	7.56% (inactive)	
O=C(OC1CCN(CCCl)CC1)C(c1ccccc1)c1ccccc1		inactive
Nc1nc(N)c(N=Nc2ccc([As](=O)(O)O)cc2)c(=O)[nH]1	19% [at 11.4 µM] (inactive)	
Nc1ncnc2c1ncn2[C@@H]1O[C@@H](COP(=O)(O)CP(=O)(O)OP(=O)(O)O)[C@H](O)[C@@H]1O		inactive
O=C1CN=C(c2cccs2)c2c(sc3c2CCCC3)N1		15.8 µM (active)
c1ccc2c(c1)OC[C@@H](C1=NCCN1)O2		inactive and 7.94 µM (active)
N[C@H](Cc1ccc2oc3cc(=O)c4ccccc4c-3nc2c1)C(=O)O	-35.8% [at 11.4 µM] (inactive)	
CCc1ccc(CCN2CCCCC2)nc1	-27.8% [at 11.4 µM] (inactive)	
CCC1(CCSC(=N)N)C(=O)NC(=O)NC1=O	20.6% [at 11.4 µM] (inactive)	
CN1CCCC2(CCN(C(=O)c3ccncc3)CC2)C1		inactive
Cc1cc(NC(=O)CCC(=O)N2CCC3(CC2)OCCO3)no1	17.5% (inactive)	
COc1ccc2c(c1O)-c1c(OC)c(OC)cc3c1[C@H](C2)N(C)CC3	-24.7% [at 25.6 µM] (inactive)	
CN[C@H](Cc1ccccc1)c1cccc(OC)c1O		2 µM (active)

SMILES	activity, negative = inhibition	AC50
CC[C@H](C(=O)[C@H](C)[C@H](O)[C@H](C)CCc1ccc(C)c(O)c1C(=O)O)[C@H]1O[C@](CC)([C@@H]2CC[C@@](O)(CC)[C@H](C)O2)C[C@H]1C		inactive
O=C(O)c1cc[c]([Hg][S]c2ncnc3nc[nH]c23)cc1		0.631 µM (active)
N[C@H](Cn1ccc(=O)[nH]c1=O)C(=O)O		inactive
CN(C)CCC(=O)[C@@]1(O)CC[C@H]2[C@H]3CC=C4C[C@@H](O)CC[C@]4(C)[C@H]3CC[C@]21C	13.6% [at 11.4 µM] (inactive)	
c1cnc(N2CC[C@@]3(CCCNC3)C2)nc1	-7.58% (inactive)	
O[Si@](CCCN1CCCCC1)(c1ccc(F)cc1)C1CCCCC1	-23.4% (inactive)	
CS(=O)c1ccc(-c2nc(-c3ccc(F)cc3)c(-c3ccncc3)[nH]2)cc1 (configuration not stated)		inactive and 39.8 nM (active)
CC(C)[N+](C)(CCC(C(N)=O)(c1ccccc1)c1ccccc1)C(C)C	-4.45% [at 25.6 µM] (inactive)	
C/C(=C\c1ccc(N(C)C)cc1)[N+](=O)[O-]		14.1 µM (active)
CC[N@+]1(C)CCC[C@@H](OC(=O)C(O)(c2ccccc2)c2ccccc2)C1		inactive
O=C(c1ccc(-c2nnc(Nc3ccccc3)c3ccccc23)cc1)N1C[C@H]2C[C@H](C1)c1cccc(=O)n1C2		8.91 µM (active)
CCCCn1c(N)c(C(=O)NCc2cccs2)c2nc3ccccc3nc21		3.98 µM (active)
CCCN(CCC)CCc1c[nH]c2ccc(C(N)=O)cc12	-15% (inactive)	
CC(C)CN1CC2(CCN(C(=O)c3ccncc3)CC2)C1	-41.7% (inactive)	
O=C1NCN(c2ccccc2)C12CCN(C[C@H]1COc3ccccc3O1)CC2		7.94 µM (active)
O=C(Nc1ccc(F)cc1F)c1cccnc1Oc1cccc(C(F)(F)F)c1		1.26 µM (active)
N#Cc1ccc(CN2CCC3(CC2)CCN(C(=O)Oc2ccccc2)CC3)cc1	-13% (inactive)	
O=c1[nH]c(=O)n([C@H]2C[C@H](O)[C@H](CO)O2)cc1/C=C\Br	19.9% (inactive)	
C=C[C@@H]1CN2CC[C@H]1C[C@H]2[C@H](O)c1ccnc2ccccc12	44.5% [at 11.4 µM] (inactive)	
C[C@H]1CC[C@@]2(NC1)O[C@@H]1C[C@@H]3[C@@H]4CC=C5C[C@@H](O)CC[C@]5(C)[C@@H]4CC[C@]3(C)[C@H]1[C@@H]2C	15.9% [at 11.4 µM] (inactive)	
C[C@@]12C(=O)OC(=O)[C@@]1(C)[C@H]1CC[C@@H]2O1	8.99% (inactive)	
O=C(O)[C@@H]1[C@H](C(=O)O)[C@]2(Cl)C(Cl)=C(Cl)[C@@]1(Cl)C2(Cl)Cl	-2.94% [at 11.4 µM] (inactive)	
CC(=O)c1c(O)c(C)c(O)c(Cc2c(O)c3c(c(C(=O)/C=C\c4ccccc4)c2O)OC(C)(C)C=C3)c1O	3.98% (inactive)	
CCN1C[C@@]2(COC)CC[C@H](O)[C@@]34[C@@H]2C[C@@H]([C@@H]13)[C@]1(O)C[C@@H](OC)C2C[C@H]4[C@H]1[C@H]2OC(C)=O	-2.58% [at 25.6 µM] (inactive)	
Cc1ccccc1-c1nc(CS(=O)CC(=O)N2CCC3(CC2)OCCO3)c(C)o1 (configuration not stated)		10 µM (active)
Cn1cc(C(=O)C(=O)N[C@H]2CN3CCC2CC3)c2ccccc21	-31.1% (inactive)	

SMILES	activity, negative = inhibition	AC50
N[C@@H](CSC1c2ccccc2-c2ccccc21)C(=O)O	-32.5% [at 11.4 µM] (inactive)	
NC[C@H](CC(=O)O)c1ccc(Cl)cc1		2.51 µM (active)
COc1cc2c(cc1OC)[C@@]13CCN4CC5=CCO[C@H](CC(=O)O)[C@@H]([C@H]1N2)[C@H]5C[C@H]43	-11.9% [at 11.4 µM] (inactive)	
CO[C@@H]1CC=C2CCN3CCC4=C(CC(=O)OC4)[C@]23C1	-6.6% (inactive)	
O=C(O)[C@H]1C[C@@H]1[C@H](NP(=O)(c1ccccc1)c1ccccc1)c1ccccc1		inactive
CC(C)[C@@]1(NC(=O)[C@@H]2C[C@H]3c4cccc5[nH]cc(c45)C[C@@H]3N(C)C2)O[C@@]2(O)[C@H]3CCCN3C(=O)[C@H](Cc3ccccc3)N2C1=O		3.98 µM (active) and 5.01 µM (active)
COc1ccc(OCC(=O)Nc2ccc(Cl)cc2C(=O)c2ccccc2)cc1		1 µM (active)
CC(C)(C)NC[C@@H](O)COc1cccc2[nH]c(C#N)cc12		15.8 µM (active)
CO[C@H]1[C@H](O)[C@H](O[C@@H]2[C@H](Oc3cccc4c(O)c5c(=O)oc6ccc(C)c7c(=O)oc(c34)c5c67)O[C@@H](C)[C@H](O)[C@H]2O)O[C@@H](C)[C@@H]1O	22.4% [at 11.4 µM] (inactive)	
CCOC(=O)Cn1cc(C(=O)c2ccccc2F)c2ccccc21		3.55 µM (active)
C[C@@H]1O[C@H](C[N+](C)(C)C)CS1	-5.89% (inactive)	
c1ccc(CCCCN2CCC(c3ccccc3)CC2)cc1		15.8 µM (active)
N[C@H](Cc1ccc(N(CCCl)CCCl)cc1)C(=O)O		inactive
O=C(CNS(=O)(=O)c1ccc(Br)s1)N1CCC2(CC1)OCCO2		2.82 µM (active)
Cc1ncsc1CCCl		7.94 µM (active)
Clc1ccc(C2=CCC[C@H]3CC[C@@H]2N3)cn1	23.3% (inactive)	
C[C@H]1CC[C@@]2(NC1)O[C@@H]1C[C@H]3[C@@H]4CC=C5C[C@@H](O)CC[C@]5(C)[C@@H]4CC[C@]3(C)[C@@H]1[C@@H]2C	-5.7% [at 25.6 µM] (inactive)	
O=c1c(O)c(-c2ccc(O)c(O)c2)oc2cc(O)cc(O)c12	18.3% (inactive)	
O=C(CCCN1CCC(n2c(=O)[nH]c3ccccc32)CC1)c1ccc(F)cc1	13.1% [at 25.6 µM] (inactive)	
N[C@H](CCCP(=O)(O)O)C(=O)O		inactive
COc1ccc(NC(=O)N2CCCC3(CCN(C(=O)Oc4ccccc4)CC3)C2)cc1		inactive
O=C(Nc1cccc(F)c1)N1CC2(CCN(C(=O)Oc3ccccc3)CC2)C1	-16.3% (inactive)	
N[C@@H](CP(=O)(O)O)C(=O)O	9.32% [at 11.4 µM] (inactive)	
CC[C@H]1CN2CCc3cc(OC)c(OC)cc3[C@H]2C[C@@H]1C[C@H]1NCCc2c1[nH]c1ccc(O)cc21	34.7% [at 11.4 µM] (inactive)	
CCN1CCN(S(=O)(=O)c2ccc(Cl)nc2)CC1	-21.4% (inactive)	
COc1cccc2c1[C@H](CO)N1[C@H](C#N)[C@@H]3C[C@H](C(=O)O)[C@@H]([C@@H]1C2)N3C	11.2% [at 11.4 µM] (inactive)	

SMILES	activity, negative = inhibition	AC50
c1cc(CCN2CCCCC2)ccn1	9.84% [at 11.4 µM] (inactive)	
O=C(Nc1ccccc1)N1CC[C@@]2(CCCN(C(=O)Oc3ccccc3)C2)C1		inactive
c1ccc2c(c1)-c1ccccc1C2N1CC2CCC(CC2)C1	-44.5% [at 11.4 µM] (inactive)	
Cn1c(=O)c2[nH]cnc2n(C)c1=O.[CH2-][C@H](Cc1cccc2cc(C(=O)O)c(=O)oc12)OC.[Hg].[OH-]	27.4% [at 11.4 µM] (inactive)	
CC1=C(O)C(=O)[C@H]2O[C@@H]2C1=O		0.158 µM (active)
CCCN[C@@H]1CCc2c(OC)cccc2[C@@H]1C	-33.5% (inactive)	
O=C(Cc1ccc(Cl)c(Cl)c1)N1CCCC[C@H]1CN1CCCC1		inactive and 6.31 µM (active)
NC(N)=NC(=O)c1nc(Cl)c(N)nc1N	23.9% [at 25.6 µM] (inactive)	
CCCCN1C(=O)C(C2c3ccccc3C(=O)N2Cc2ccccc2)C(=O)NC1=S (configuration not stated)		25.1 µM (active)
CC(=O)[C@@H]1CC[C@@H]2[C@@H]3CCC4=CC(=O)CC[C@@]4(C)[C@H]3CC[C@]21C	-32.5% [at 25.6 µM] (inactive)	
O=C(CNS(=O)(=O)c1cccs1)N1CCC2(CC1)OCCO2		7.08 µM (active)
O=C1C=C2C=C[C@H]3C[C@@]2(O1)[C@H]1CCCCN31	-17.9% [at 25.6 µM] (inactive)	
CC(=O)OC1=CC2=CC[C@H]3[C@H]4CCC(=O)[C@@]4(C)CC(=O)[C@]3(S)[C@]2(C)CC1	-14.8% [at 11.4 µM] (inactive)	
Ic1ccccc1CN[C@@H]1C2CCN(CC2)[C@H]1C(c1ccccc1)c1ccccc1	-32.5% (inactive)	
C[C@@]12CC[C@H](O[C@@H]3O[C@H](CO)[C@@H](O)[C@H](O)[C@@H]3O)C[C@@H]1CC[C@H]1[C@H]2CC[C@@]2(C)[C@@H](C3=CCOC3=O)CC[C@]12O	22.6% [at 11.4 µM] (inactive)	
CC(C)CN1CCC2(CC1)CCN(S(C)(=O)=O)CC2	38.1% (inactive)	
CC(C)NC(=O)N1CCC2(CC1)CCN(C(=O)Oc1ccccc1)CC2	1.3% (inactive)	
O=C1C=CC(=O)c2c1ccc1c2ccc2ccccc21		1.58 µM (active)
O=C(O)[C@H]1[C@H](C(=O)O)[C@H]2CC[C@@H]1O2	5.08% (inactive)	
COC(=O)C(O)(c1c(C)[nH]c2ccccc12)C(F)(F)F (configuration not stated)		5.01 µM (active)
COc1ccccc1CN1CC[C@@]2(CCCN(C(=O)Oc3ccccc3)C2)C1	-33.4% (inactive)	
CN1CCN(C(=O)O[C@@H]2c3nccnc3C(=O)N2c2ccc(Cl)cn2)CC1		15.8 µM (active)
O=S(=O)(O)/C(=C\c1ccccc1)c1ccccc1 (tested in a mixture with another compound)	-40.3% [at 11.4 µM] (inactive)	
C=Cn1ccnc1P(=S)(c1nccn1C=C)C1CCCCC1		3.55 µM (active)
